The full data set covers some 7,900 targets. This sample favours those with a hit. About 0.6% of all pairs of compound and target were hits. A number with no mark means an inactive call.
What was measured:
Test in all cases: log2 fold change, soluble protein after heating vs DMSO (PISA); higher = thermal stabilisation; K562 cells, 10 uM, 30 min; active = over 0.2 and 3.5 SD of the protein, either way, in both replicates (recomputed)
[1] = compound: C1=CC=C(C=C1)[C@H](COC2=CC3=C(C=C2)NC(=O)N3)NC(=O)C4=CC=CN(C4=O)CC5=CC(=C(C=C5)F)F
Method in brief: (§1)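 Soluble protein was defined as the supernatant after 21,000xg for 90 min. It came from K562 cells at 2×10^6 cells/mL given 10 μM compound for 30 min, heated in aliquots for 3 min across 48°C-58°C, pooled, and extracted in PBS with 0.5% NP-40 at 4°C, and was quantified by TMTpro 16plex LC-MS/MS with equalised channel sums. Thermal stability against control samples, from duplicates, is reported as log2 fold change.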

[2] = compound: CC1=C(SC2=C1C(=N[C@H](C3=NN=C(N32)C)CC(=O)N)C4=CC=C(C=C4)Cl)C
Method in brief: as §1

[3] = compound: CC1=C2C(=CC=C1)N=C(N(C2=O)C3=CC=CC=C3C)CN4C=NC5=C(N=CN=C54)N
Method in brief: as §1

[4] = compound: Cc1sc2c(c1C)C(c1ccc(Cl)cc1)=N[C@@H](CC(=O)OC(C)(C)C)c1nnc(C)n1-2
Method in brief: as §1

[5] = compound: c1ccc([C@@H]2C[C@H]2NC2CCNCC2)cc1
Method in brief: as §1

Sequence of UniProt Q9ULV3 (Q9ULV3 whole entry, looked up): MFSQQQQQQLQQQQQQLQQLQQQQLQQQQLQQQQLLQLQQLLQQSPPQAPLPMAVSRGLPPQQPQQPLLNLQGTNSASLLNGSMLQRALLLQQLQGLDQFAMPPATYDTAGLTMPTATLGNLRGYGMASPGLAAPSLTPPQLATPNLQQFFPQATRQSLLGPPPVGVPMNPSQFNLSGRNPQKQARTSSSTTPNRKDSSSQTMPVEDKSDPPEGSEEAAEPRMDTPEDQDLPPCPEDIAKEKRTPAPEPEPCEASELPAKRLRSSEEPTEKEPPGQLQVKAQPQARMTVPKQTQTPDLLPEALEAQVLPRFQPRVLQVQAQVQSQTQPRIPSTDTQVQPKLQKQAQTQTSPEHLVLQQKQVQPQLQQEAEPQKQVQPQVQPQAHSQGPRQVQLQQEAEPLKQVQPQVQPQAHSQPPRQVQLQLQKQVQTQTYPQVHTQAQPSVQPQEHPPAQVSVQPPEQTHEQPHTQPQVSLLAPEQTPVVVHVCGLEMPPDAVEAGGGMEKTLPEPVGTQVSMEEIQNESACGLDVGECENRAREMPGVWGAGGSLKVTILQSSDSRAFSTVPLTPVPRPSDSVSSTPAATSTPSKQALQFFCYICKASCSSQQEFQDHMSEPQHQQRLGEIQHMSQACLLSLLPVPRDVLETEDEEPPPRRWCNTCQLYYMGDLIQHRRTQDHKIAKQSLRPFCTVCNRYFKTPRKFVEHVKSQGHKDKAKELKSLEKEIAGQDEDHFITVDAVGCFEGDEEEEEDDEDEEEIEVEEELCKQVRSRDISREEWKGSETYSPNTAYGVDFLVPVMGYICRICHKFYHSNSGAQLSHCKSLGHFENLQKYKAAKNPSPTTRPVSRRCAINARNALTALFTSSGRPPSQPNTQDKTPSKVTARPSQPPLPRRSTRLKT
Sequence of UniProt P50750 (P50750 whole entry, looked up): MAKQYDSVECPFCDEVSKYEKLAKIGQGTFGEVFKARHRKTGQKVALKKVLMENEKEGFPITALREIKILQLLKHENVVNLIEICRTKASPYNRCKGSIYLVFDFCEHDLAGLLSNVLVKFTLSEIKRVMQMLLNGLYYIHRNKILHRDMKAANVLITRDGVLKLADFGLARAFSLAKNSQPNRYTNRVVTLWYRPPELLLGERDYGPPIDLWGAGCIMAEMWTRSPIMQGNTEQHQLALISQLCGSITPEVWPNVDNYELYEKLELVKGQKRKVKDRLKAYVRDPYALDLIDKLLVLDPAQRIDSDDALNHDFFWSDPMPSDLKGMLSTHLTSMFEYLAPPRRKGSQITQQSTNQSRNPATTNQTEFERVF
Sequence of UniProt P35219 (P35219 whole entry, looked up): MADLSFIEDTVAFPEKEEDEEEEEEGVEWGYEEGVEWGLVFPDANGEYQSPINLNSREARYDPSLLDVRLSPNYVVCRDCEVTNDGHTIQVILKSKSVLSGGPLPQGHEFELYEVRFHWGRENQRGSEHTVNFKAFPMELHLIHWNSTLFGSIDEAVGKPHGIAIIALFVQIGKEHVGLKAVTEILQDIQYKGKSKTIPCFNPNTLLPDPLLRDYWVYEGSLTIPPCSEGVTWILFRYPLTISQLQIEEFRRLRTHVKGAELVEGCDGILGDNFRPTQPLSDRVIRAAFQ
Sequence of UniProt Q7L3B6 (Q7L3B6 whole entry, looked up): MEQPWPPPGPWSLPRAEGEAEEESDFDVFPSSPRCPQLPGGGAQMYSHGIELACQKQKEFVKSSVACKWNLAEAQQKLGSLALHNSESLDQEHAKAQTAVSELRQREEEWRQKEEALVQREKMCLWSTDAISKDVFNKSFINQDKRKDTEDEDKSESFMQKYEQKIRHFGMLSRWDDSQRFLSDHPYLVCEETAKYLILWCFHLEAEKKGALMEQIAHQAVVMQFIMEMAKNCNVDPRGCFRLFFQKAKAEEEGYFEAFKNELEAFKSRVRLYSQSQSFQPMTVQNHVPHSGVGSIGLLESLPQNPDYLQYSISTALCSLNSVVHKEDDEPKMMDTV
Sequence of UniProt O75909 (O75909 whole entry, looked up): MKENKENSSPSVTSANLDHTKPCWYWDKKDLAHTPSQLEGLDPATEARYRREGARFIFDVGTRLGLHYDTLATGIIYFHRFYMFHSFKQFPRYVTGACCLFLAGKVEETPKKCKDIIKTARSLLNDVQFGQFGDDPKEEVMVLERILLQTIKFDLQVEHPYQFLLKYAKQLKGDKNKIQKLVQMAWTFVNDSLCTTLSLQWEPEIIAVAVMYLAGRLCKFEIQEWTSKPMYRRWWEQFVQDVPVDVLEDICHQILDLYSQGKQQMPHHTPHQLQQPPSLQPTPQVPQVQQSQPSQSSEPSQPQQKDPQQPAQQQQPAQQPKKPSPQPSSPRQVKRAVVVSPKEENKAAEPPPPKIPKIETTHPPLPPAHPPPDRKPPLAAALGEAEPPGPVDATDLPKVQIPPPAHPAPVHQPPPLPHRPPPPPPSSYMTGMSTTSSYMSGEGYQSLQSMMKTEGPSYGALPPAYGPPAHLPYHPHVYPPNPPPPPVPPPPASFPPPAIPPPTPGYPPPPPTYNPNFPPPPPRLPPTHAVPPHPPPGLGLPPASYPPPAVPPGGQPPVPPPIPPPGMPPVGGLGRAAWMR
Sequence of UniProt Q8IWV2 (Q8IWV2 whole entry, looked up): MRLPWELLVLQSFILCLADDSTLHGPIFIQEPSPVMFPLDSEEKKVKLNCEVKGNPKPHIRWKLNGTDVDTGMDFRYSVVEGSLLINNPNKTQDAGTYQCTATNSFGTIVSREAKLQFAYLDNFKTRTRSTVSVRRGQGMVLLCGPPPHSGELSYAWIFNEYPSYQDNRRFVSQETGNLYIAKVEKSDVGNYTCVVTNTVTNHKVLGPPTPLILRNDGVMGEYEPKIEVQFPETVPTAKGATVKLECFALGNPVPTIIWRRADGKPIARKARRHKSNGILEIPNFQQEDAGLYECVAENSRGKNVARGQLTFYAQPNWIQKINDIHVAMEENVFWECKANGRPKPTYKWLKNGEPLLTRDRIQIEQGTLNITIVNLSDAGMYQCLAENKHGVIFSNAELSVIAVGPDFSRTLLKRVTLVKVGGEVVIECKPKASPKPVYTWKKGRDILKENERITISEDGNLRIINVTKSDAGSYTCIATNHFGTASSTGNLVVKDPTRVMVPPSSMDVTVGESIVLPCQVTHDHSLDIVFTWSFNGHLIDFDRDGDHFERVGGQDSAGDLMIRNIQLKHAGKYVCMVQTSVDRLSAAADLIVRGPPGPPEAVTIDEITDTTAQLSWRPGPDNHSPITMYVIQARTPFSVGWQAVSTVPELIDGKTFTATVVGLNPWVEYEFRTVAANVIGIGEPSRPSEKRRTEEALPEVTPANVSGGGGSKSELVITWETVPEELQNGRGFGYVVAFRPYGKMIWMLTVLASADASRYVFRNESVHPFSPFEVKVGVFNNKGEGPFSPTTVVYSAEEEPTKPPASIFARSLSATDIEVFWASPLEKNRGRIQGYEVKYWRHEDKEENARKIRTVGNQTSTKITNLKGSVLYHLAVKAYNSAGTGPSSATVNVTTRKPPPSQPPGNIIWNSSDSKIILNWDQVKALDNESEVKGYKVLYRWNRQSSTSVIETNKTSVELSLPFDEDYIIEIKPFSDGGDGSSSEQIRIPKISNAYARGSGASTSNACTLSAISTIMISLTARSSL
Sequence of UniProt Q99627 (Q99627 whole entry, looked up): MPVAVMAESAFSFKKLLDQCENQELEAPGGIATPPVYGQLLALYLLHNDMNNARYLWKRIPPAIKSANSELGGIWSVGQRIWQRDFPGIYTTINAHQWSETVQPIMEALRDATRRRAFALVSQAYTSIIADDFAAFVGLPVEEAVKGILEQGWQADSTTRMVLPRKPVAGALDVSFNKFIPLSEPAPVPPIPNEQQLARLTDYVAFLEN
Sequence of UniProt P48730 (P48730 whole entry, looked up): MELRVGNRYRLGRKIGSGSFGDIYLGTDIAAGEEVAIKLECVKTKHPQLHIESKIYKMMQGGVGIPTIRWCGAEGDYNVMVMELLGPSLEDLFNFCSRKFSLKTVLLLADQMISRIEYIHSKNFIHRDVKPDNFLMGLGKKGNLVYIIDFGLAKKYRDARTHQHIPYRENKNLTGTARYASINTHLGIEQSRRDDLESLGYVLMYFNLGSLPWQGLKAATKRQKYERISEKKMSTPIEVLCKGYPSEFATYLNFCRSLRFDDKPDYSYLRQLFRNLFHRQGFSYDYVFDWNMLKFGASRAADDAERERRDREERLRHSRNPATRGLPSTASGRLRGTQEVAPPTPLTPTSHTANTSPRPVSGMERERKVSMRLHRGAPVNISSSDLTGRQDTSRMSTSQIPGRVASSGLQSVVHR
Sequence of UniProt P16152 (P16152 whole entry, looked up): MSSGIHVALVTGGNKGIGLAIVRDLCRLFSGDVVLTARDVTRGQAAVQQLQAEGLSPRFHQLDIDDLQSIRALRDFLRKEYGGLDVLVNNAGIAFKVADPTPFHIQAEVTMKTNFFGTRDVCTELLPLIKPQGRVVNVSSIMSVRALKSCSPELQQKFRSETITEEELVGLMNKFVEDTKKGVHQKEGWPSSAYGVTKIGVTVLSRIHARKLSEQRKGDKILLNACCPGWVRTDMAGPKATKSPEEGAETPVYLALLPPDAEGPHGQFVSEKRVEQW
Sequence of UniProt P12277 (P12277 whole entry, looked up): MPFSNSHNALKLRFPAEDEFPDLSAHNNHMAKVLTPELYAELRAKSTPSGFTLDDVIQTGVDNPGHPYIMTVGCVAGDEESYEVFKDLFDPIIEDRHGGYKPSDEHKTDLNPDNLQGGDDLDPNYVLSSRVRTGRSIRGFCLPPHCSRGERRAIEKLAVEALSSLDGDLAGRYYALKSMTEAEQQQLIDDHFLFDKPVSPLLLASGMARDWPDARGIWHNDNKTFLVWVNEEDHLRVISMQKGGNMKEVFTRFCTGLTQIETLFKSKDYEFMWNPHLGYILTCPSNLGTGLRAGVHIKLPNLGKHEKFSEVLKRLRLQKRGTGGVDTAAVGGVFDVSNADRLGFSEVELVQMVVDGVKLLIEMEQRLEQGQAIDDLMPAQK
Sequence of UniProt Q8NHZ8 (Q8NHZ8 whole entry, looked up): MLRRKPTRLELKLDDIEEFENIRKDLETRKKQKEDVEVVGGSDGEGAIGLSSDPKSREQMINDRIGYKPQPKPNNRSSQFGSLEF

Row | Target | log2 fold change [1] | log2 fold change [2] | log2 fold change [3] | log2 fold change [4] | log2 fold change [5]
1 | CDK6 (UniProt Q00534) | -0.005 | -0.002 | 0.005 | -0.036 | -0.055
2 | CA8 (UniProt P35219) | 0.006 | 0.059 | 0.052 | 0.025 | -0.045
3 | CD55 isoform 7 (UniProt P08174) | 0.026 | -0.058 | -0.009 | -0.066 | -0.049
4 | COX5A (UniProt P20674) | 0.016 | 0.059 | 0.037 | -0.075 | -0.043
5 | CKS1B (UniProt P61024) | -0.004 | 0.056 | 0.024 | -0.067 | -0.02
6 | CBR1 (UniProt P16152) | -0.009 | 0.015 | 0.01 | -0.028 | -0.037
7 | CDC42BPA isoform 6 (UniProt Q5VT25) | -0.101 | -0.039 | 0.083 | 0.031 | 0.069
8 | CLPX (UniProt O76031) | 0.011 | -0.02 | 0.013 | -0.035 | 0.048
9 | CDK5RAP1 (UniProt Q96SZ6) | 0.056 | 0.029 | 0.149 | 0.028 | -0.023
10 | CHMP4B (UniProt Q9H444) | -0.015 | -0.004 | 0.031 | 0.056 | 0.054
11 | CAMSAP1 isoform 3 (UniProt Q5T5Y3) | -0.06 | 0.083 | 0.221 | 0.016 | 0.02
12 | CHERP (UniProt Q8IWX8) | -0.023 | -0.07 | 0.008 | 0.101 | 0.018
13 | CNTN4 (UniProt Q8IWV2) | 0.093 | 0.154 | 0.103 | -0.075 | -0.106
14 | CPSF1 (UniProt Q10570) | -0.012 | -0.049 | -0.017 | 0.132 | 0.006
15 | CD53 (UniProt P19397) | -0.05 | 0.142 | 0.106 | 0.083 | 0.014
16 | CDK11B (UniProt P21127) | -0.05 | 0.015 | 0.137 | -0.01 | 0.059
17 | CHD3 isoform 3 (UniProt Q12873) | -0.104 | 0.038 | 0.069 | -0.038 | 0.087
18 | COPS4 (UniProt Q9BT78) | 0.04 | 0.023 | 0.016 | -0.01 | -0.011
19 | CDC37L1 (UniProt Q7L3B6) | -0.009 | 0.026 | 0.087 | 0.337 | 0.02
20 | CCNDBP1 (UniProt O95273) | 0.023 | -0.118 | 0.182 | 0.007 | 0.047
21 | CCAR2 isoform 2 (UniProt Q8N163) | -0.057 | -0.014 | 0.079 | -0.089 | 0.011
22 | COPS8 (UniProt Q99627) | 0.002 | 0.086 | 0.039 | -0.123 | -0.014
23 | CNOT4 isoform 9 (UniProt O95628) | 0.009 | -0.09 | 0.147 | -0.067 | -0.055
24 | CPT2 (UniProt P23786) | -0.402 | 0.19 | 0.155 | -0.017 | -0.026
25 | CALB1 (UniProt P05937) | 0.001 | 0.009 | -0.045 | -0.068 | 0.026
26 | CLCN7 (UniProt P51798) | -0.018 | 0.024 | -0.054 | 0.024 | -0.032
27 | CDC26 (UniProt Q8NHZ8) | 0.05 | 0.027 | -0.346 | -0.038 | 0.022

Row | Target | log2 fold change [1] | log2 fold change [2] | log2 fold change [3] | log2 fold change [4] | log2 fold change [5]
28 | CETN2 (UniProt P41208) | 0.027 | 0.046 | -0.012 | 0.06 | 0.08
29 | CDAN1 (UniProt Q8IWY9) | -0.035 | -0.049 | 0.051 | 0.091 | 0.022
30 | CKB (UniProt P12277) | -0.1 | 0.01 | 0.038 | -0.022 | -0.118
31 | C4A (UniProt P0C0L4) | -0.158 | -0.067 | 0.127 | -0.101 | -0.01
32 | CDK9 isoform 2 (UniProt P50750) | -0.007 | -0.03 | 0 | 0.089 | 0
33 | CRLF3 (UniProt Q8IUI8) | -0.03 | 0.045 | 0.087 | 0.088 | -0.036
34 | CHCHD4 isoform 2 (UniProt Q8N4Q1) | 0.08 | 0.205 | -0.006 | -0.489 (active) | -0.113
35 | CLUH, A0A494C0R8 | -0.121 | -0.004 | 0.025 | 0.152 | 0.096
36 | CBX1 (UniProt P83916) | 0.003 | 0.026 | 0.023 | -0.003 | 0.031
37 | CIT isoform 4 (UniProt O14578) | -0.055 | 0.002 | 0.001 | -0.011 | 0.009
38 | CSNK2A2 (UniProt P19784) | -0.025 | 0.08 | 0.052 | 0.028 | 0.012
39 | CFAP36 isoform 2 (UniProt Q96G28) | -0.042 | 0.01 | 0.383 (active) | -0.009 | -0.158
40 | COQ7 (UniProt Q99807) | -0.038 | 0.016 | 0.029 | 0.014 | 0.048
41 | CASTOR2 (UniProt A6NHX0) | 0.056 | 0.078 | 0.039 | -0.065 | -0.016
42 | CLUH (UniProt O75153) | -0.05 | 0.027 | 0.086 | -0.016 | -0.052
43 | CSNK1A1 (UniProt P48729) | 0.048 | 0 | 0.008 | 0.046 | 0.02
44 | CEMIP2 (UniProt Q9UHN6) | -0.03 | -0.017 | 0.08 | -0.04 | 0.081
45 | CSNK1D (UniProt P48730) | -0.08 | -0.067 | -0.192 | -0.011 | -0.015
46 | CCNK isoform 4 (UniProt O75909) | 0.045 | -0.115 | 0.015 | 0.103 | 0.069
47 | CRTC3 (UniProt Q6UUV7) | -0.083 | 0.044 | -0.065 | 0.004 | 0.034
48 | COPS3 (UniProt Q9UNS2) | 0.011 | 0.001 | 0 | -0.007 | -0.005
49 | CNOT4 isoform 6 (UniProt O95628) | -0.019 | 0.012 | 0.068 | -0.01 | 0.018
50 | CDC123 (UniProt O75794) | -0.036 | 0 | 0.03 | -0.018 | -0.029
51 | CIZ1 (UniProt Q9ULV3) | 0.021 | 0.047 | 0.025 | 0.062 | 0.029
52 | CDK8 (UniProt P49336) | 0 | -0.043 | 0.018 | 0.035 | -0.129
53 | CRKL (UniProt P46109) | 0.01 | 0.041 | 0.032 | 0.016 | -0.002

From the supplement of paper PMC10849652
